For the experiment, the target named is human Protein Kinase D2 (PKD2), PRKD2 (gene 25865) (UniProt Q9BZL6). Briefly: NVS_ENZ_hPKD2: NovaScreen (NVS) Enzymatic Assay for human Protein Kinase D2 (PKD2). The protocol:
NVS_ENZ_hPKD2 is a biochemical, single-readout assay that uses extracted gene-proteins in a cell-free assay. Measurements were taken 1 hour after chemical dosing in a 384-well plate.NVS_ENZ_hPKD2 is one of one assay component(s) measured or calculated from the NVS_ENZ_hPKD2 assay. It is designed to make measurements of enzyme activity, a form of enzyme reporter, as detected with fluorescence intensity signals by Fluorescence and electrophoretic mobility shift technology.Data from the assay component NVS_ENZ_hPKD2 was analyzed into 1 assay endpoint. This assay endpoint, NVS_ENZ_hPKD2, was analyzed in the positive analysis fitting direction relative to DMSO as the negative control and baseline of activity. Using a type of enzyme reporter, loss-of-signal activity can be used to understand changes in the enzymatic activity as they relate to the gene PRKD2. Furthermore, this assay endpoint can be referred to as a primary readout, because this assay has produced multiple assay endpoints where this one serves a enzymatic activity function. To generalize the intended target to other relatable targets, this assay endpoint is annotated to the kinase intended target family, where the subfamily is serine/threonine kinase. […]

Activity calls are given as the source filed them. Rule for the calls: active = hit-call score of the fitted dose curve at least 0.9, where 1 is the maximum; inactive = score below 0.9.

human Protein Kinase D2 (PKD2), PRKD2 (gene 25865), sequence (Q9BZL6 whole entry, looked up): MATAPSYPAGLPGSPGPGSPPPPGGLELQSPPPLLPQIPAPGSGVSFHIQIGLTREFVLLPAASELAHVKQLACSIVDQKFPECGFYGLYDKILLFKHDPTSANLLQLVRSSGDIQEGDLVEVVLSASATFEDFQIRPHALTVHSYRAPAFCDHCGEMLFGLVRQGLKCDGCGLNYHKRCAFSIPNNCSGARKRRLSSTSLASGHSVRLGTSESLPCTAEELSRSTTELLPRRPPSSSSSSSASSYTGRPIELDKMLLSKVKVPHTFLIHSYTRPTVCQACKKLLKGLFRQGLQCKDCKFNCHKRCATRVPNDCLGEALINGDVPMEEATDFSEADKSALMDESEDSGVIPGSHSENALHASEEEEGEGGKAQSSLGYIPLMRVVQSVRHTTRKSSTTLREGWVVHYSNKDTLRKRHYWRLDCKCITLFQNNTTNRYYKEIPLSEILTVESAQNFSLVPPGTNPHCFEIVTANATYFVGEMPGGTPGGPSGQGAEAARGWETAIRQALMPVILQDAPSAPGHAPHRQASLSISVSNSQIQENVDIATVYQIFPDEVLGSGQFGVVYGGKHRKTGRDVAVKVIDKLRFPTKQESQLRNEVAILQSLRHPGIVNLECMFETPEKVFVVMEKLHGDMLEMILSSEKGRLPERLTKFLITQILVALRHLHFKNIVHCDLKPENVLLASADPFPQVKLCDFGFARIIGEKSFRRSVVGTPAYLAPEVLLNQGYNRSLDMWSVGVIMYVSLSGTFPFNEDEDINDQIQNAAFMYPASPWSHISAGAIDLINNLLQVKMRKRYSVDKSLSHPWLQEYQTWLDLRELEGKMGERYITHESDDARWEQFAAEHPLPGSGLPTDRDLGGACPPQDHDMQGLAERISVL

On to `Oc1ccc(C(c2ccc(O)cc2)C(Cl)(Cl)Cl)cc1`, for which the call was inactive.

On to `N#CSCSc1nc2ccccc2s1`, for which the outcome was inactive.

These data come from PubChem BioAssay AID2283197 (EPA ToxCast).
